# Experimental data published in PubChem BioAssay (NCI).
# The panel holds about 79,000 compounds, 15% with a hit somewhere; the sample as a whole holds those more often. A number with no mark means an inactive call. Activity calls are given as the source filed them. Cut-off read from the data, not from the text of the source: active = growth inhibition above about 70%; inactive = the rest.
# Assays:
# [1] = NCI Yeast Anticancer Drug Screen. Data for the sgs1 mgt1 strain (AID 161);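 note: 0% = growth of cultures given vehicle only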; settings: S. cerevisiae sgs1 mgt1 strain, stronger effect = higher value
# How it was run: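 Percent growth inhibition was derived by comparing compound-exposed mutant yeast with vehicle-exposed cultures. The strain carries alterations in DNA damage repair.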
# [2] = NCI Yeast Anticancer Drug Screen. Data for the cln2 rad14 strain (AID 165);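 note: 0% = growth equal to vehicle treated cultures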; settings: S. cerevisiae cln2 rad14 strain, stronger effect = higher value
# How it was run: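 Growth inhibition, relative to vehicle-treated controls, is the read-out. The test organism is a yeast strain with defined genetic alterations, cln2 rad14.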
# [3] = NCI Yeast Anticancer Drug Screen. Data for the bub3 strain (AID 167); settings: S. cerevisiae bub3 mutant strain, stronger effect = higher value
# How it was run: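 Yeast carrying a defined mutation is treated with each compound, and growth is compared with that of vehicle-exposed cells to give inhibition.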
# [4] = NCI Yeast Anticancer Drug Screen. Data for the wt2 strain (AID 169);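 note: 0% = growth of vehicle-treated yeast cultures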; settings: S. cerevisiae wt2 strain growth inhibition, stronger effect = higher value
# How it was run: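 Compound exposure of yeast; growth compared with vehicle controls; inhibition reported.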
# [5] = NCI Yeast Anticancer Drug Screen. Data for the mlh1 strain (AID 171);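 note: 0% = growth of vehicle-treated control cultures of the same strain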; settings: S. cerevisiae mlh1 strain growth inhibition, stronger effect = higher value
# How it was run: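 Compounds are applied to a genetically altered yeast strain, and its growth is compared with that of vehicle-treated cultures to give percent inhibition.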
# [6] = NCI Yeast Anticancer Drug Screen. Data for the sgs1 strain (AID 173);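 note: 0% = growth of vehicle-only control cultures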; settings: S. cerevisiae sgs1 mutant, stronger effect = higher value
# How it was run: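 Compounds applied to genetically altered yeast; growth compared with vehicle-treated cultures to give % inhibition.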
# [7] = NCI Yeast Anticancer Drug Screen. Data for the mlh1 rad18 strain (AID 175); settings: S. cerevisiae mlh1 rad18 strain growth inhibition, stronger effect = higher value
# How it was run: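 Cells of a genetically altered yeast strain, deficient in DNA damage repair, were treated with compound. Their growth was then compared with that of vehicle-treated cultures to give inhibition.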
# [8] = NCI Yeast Anticancer Drug Screen. Data for the rad18 strain (AID 177); settings: S. cerevisiae rad18 mutant growth inhibition, stronger effect = higher value
# How it was run: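 Compounds are applied to a repair-deficient yeast strain, and growth is compared with that of vehicle-treated cultures to give percent inhibition.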
# [9] = NCI Yeast Anticancer Drug Screen. Data for the wt1 strain (AID 149);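 note: 0% = growth of vehicle-treated wt1 cultures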; settings: S. cerevisiae wt1 strain (SPY 50644) growth inhibition, stronger effect = higher value
# How it was run: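 wt1 yeast, compound-treated; % growth inhibition vs vehicle control.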
# [10] = NCI Yeast Anticancer Drug Screen. Data for the rad50EPP+ strain (AID 151);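 note: 0% = growth of vehicle-treated control cultures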; settings: S. cerevisiae rad50 mutant strain, stronger effect = higher value
# How it was run: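 rad50EPP+ yeast treated with test compounds. Readout: growth vs vehicle control.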
# [11] = NCI Yeast Anticancer Drug Screen. Data for the rad50 strain (AID 155);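 note: 0% = growth of vehicle-only cultures of the same strain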; settings: S. cerevisiae rad50 strain growth inhibition, stronger effect = higher value
# How it was run: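 Genetically altered yeast (DNA repair pathway); compound treatment; growth inhibition vs vehicle ctrl.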
# [12] = NCI Yeast Anticancer Drug Screen. Data for the mec2-1 strain (AID 157); settings: S. cerevisiae mec2-1 strain, stronger effect = higher value
# How it was run: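 Growth inhibition is read against vehicle-treated controls after compound exposure of the mec2-1 yeast strain, which is defective in DNA damage repair or cell cycle control.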
# [13] = NCI Yeast Anticancer Drug Screen. Data for the rad14 strain (AID 159);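 note: 0% = growth of vehicle-treated control cultures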; settings: S. cerevisiae rad14 strain growth inhibition, stronger effect = higher value
# How it was run: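 Test compounds were applied to a repair-deficient yeast strain. Its growth was then compared with that of cultures given vehicle alone, and inhibition was expressed relative to those controls.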
# [14] = NCI Yeast Anticancer Drug Screen. Data for the CLN2oe strain (AID 163);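 note: 0% = growth of vehicle-only control cultures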; settings: S. cerevisiae CLN2oe strain, stronger effect = higher value
# How it was run: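 Compound-treated yeast; growth vs vehicle ctrl = % inhibition. Genetically altered strain (cell-cycle control).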
# [15] = at 5.0 µM (retest, dose inferred, filed as 0.5)
# [16] = at 50.0 µM (retest, dose inferred, filed as 5.0)
structure (smiles),measurement,setting,value
Cc1nc2ccccc2c(=O)n1NC(=O)c1ccc(CS)cc1,growth inhibition,[1]; at 50.0 µM,65.5%
same,growth inhibition,[2]; [15],-29%
same,growth inhibition,[2]; [16],6%
same,growth inhibition,[2]; at 50.0 µM,31.9%
same,growth inhibition,[3]; at 1.2 µM,16%
same,growth inhibition,[3]; at 3.7 µM,-6%
same,growth inhibition,[3]; [15],-13%
same,growth inhibition,[3]; at 11.0 µM,16%
same,growth inhibition,[3]; at 33.0 µM,45%
same,growth inhibition,[3]; [16],41%
same,growth inhibition,[3]; at 50.0 µM,-8.65%
same,growth inhibition,[3]; at 100.0 µM,96% (active)
same,growth inhibition,[4]; at 1.2 µM,4%
same,growth inhibition,[4]; at 3.7 µM,7%
same,growth inhibition,[4]; at 11.0 µM,9%
same,growth inhibition,[4]; at 33.0 µM,16%
same,growth inhibition,[4]; at 100.0 µM,92% (active)
same,growth inhibition,[5]; at 1.2 µM,0%
same,growth inhibition,[5]; at 3.7 µM,12%
same,growth inhibition,[5]; at 11.0 µM,16%
same,growth inhibition,[5]; at 33.0 µM,36%
same,growth inhibition,[5]; at 100.0 µM,95% (active)
same,growth inhibition,[6]; at 1.2 µM,15%
same,growth inhibition,[6]; at 3.7 µM,11%
same,growth inhibition,[6]; at 11.0 µM,20%
same,growth inhibition,[6]; at 33.0 µM,61%
same,growth inhibition,[6]; at 100.0 µM,95% (active)
same,growth inhibition,[7]; [15],-51%
same,growth inhibition,[7]; [16],71% (active)
same,growth inhibition,[7]; at 50.0 µM,65%
same,growth inhibition,[8]; at 1.2 µM,9%
same,growth inhibition,[8]; at 3.7 µM,12%
same,growth inhibition,[8]; at 11.0 µM,2%
same,growth inhibition,[8]; at 33.0 µM,40%
same,growth inhibition,[8]; at 100.0 µM,96% (active)
O=S(=O)(CCC[C@H]1[C@@H](CCOCc2ccccc2)C2CCCN1O2)c1ccccc1 (stereo partly drawn),growth inhibition,[9]; at 1.2 µM,2%
same,growth inhibition,[9]; at 3.7 µM,2%
same,growth inhibition,[9]; at 11.0 µM,1%
same,growth inhibition,[9]; at 33.0 µM,1%
same,growth inhibition,[9]; at 100.0 µM,19%
same,growth inhibition,[10]; at 1.2 µM,0%
same,growth inhibition,[10]; at 3.7 µM,-1%
same,growth inhibition,[10]; at 11.0 µM,2%
same,growth inhibition,[10]; at 33.0 µM,2%
same,growth inhibition,[10]; at 100.0 µM,4%
same,growth inhibition,[11]; at 1.2 µM,-3%
same,growth inhibition,[11]; at 3.7 µM,-13%
same,growth inhibition,[11]; [15],-9%
same,growth inhibition,[11]; at 11.0 µM,-13%
same,growth inhibition,[11]; at 33.0 µM,10%
same,growth inhibition,[11]; [16],-11%
same,growth inhibition,[11]; at 50.0 µM,-4.6%
same,growth inhibition,[11]; at 100.0 µM,22%
same,growth inhibition,[12]; at 1.2 µM,4%
same,growth inhibition,[12]; at 3.7 µM,4%
same,growth inhibition,[12]; [15],-9%
same,growth inhibition,[12]; at 11.0 µM,5%
same,growth inhibition,[12]; at 33.0 µM,13%
same,growth inhibition,[12]; [16],-22%
same,growth inhibition,[12]; at 50.0 µM,-19.2%
same,growth inhibition,[12]; at 100.0 µM,27%
same,growth inhibition,[13]; at 1.2 µM,1%
same,growth inhibition,[13]; at 3.7 µM,-3%
same,growth inhibition,[13]; at 11.0 µM,3%
same,growth inhibition,[13]; at 33.0 µM,10%
same,growth inhibition,[13]; at 100.0 µM,25%
same,growth inhibition,[1]; [15],9%
same,growth inhibition,[1]; [16],20%
same,growth inhibition,[1]; at 50.0 µM,-23.6%
same,growth inhibition,[14]; at 1.2 µM,1%
same,growth inhibition,[14]; at 3.7 µM,6%
same,growth inhibition,[14]; at 11.0 µM,5%
same,growth inhibition,[14]; at 33.0 µM,16%
same,growth inhibition,[14]; at 100.0 µM,37%
same,growth inhibition,[2]; [15],-7%
same,growth inhibition,[2]; [16],46%
same,growth inhibition,[2]; at 50.0 µM,42.5%
same,growth inhibition,[3]; at 1.2 µM,1%
same,growth inhibition,[3]; at 3.7 µM,2%
same,growth inhibition,[3]; [15],22%
same,growth inhibition,[3]; at 11.0 µM,2%
same,growth inhibition,[3]; at 33.0 µM,6%
same,growth inhibition,[3]; [16],10%
same,growth inhibition,[3]; at 50.0 µM,-12.1%
same,growth inhibition,[3]; at 100.0 µM,12%
same,growth inhibition,[4]; at 1.2 µM,-1%
same,growth inhibition,[4]; at 3.7 µM,-1%
same,growth inhibition,[4]; at 11.0 µM,-3%
same,growth inhibition,[4]; at 33.0 µM,2%
same,growth inhibition,[4]; at 100.0 µM,26%
same,growth inhibition,[5]; at 1.2 µM,3%
same,growth inhibition,[5]; at 3.7 µM,3%
same,growth inhibition,[5]; at 11.0 µM,1%
same,growth inhibition,[5]; at 33.0 µM,7%
same,growth inhibition,[5]; at 100.0 µM,26%
same,growth inhibition,[6]; at 1.2 µM,2%
same,growth inhibition,[6]; at 3.7 µM,3%
same,growth inhibition,[6]; at 11.0 µM,2%
same,growth inhibition,[6]; at 33.0 µM,19%
same,growth inhibition,[6]; at 100.0 µM,41%
same,growth inhibition,[7]; [15],-14%
same,growth inhibition,[7]; [16],-2%
same,growth inhibition,[7]; at 50.0 µM,0.4%
same,growth inhibition,[8]; at 1.2 µM,2%
same,growth inhibition,[8]; at 3.7 µM,6%
same,growth inhibition,[8]; at 11.0 µM,4%
same,growth inhibition,[8]; at 33.0 µM,7%
same,growth inhibition,[8]; at 100.0 µM,19%
